Bioassay records as filed in PubChem BioAssay.
Rows were chosen to be rich in hits. Some 1% of all compounds tested hit in one or more screens of this group.
GC-B act: GC-B (human) receptor activation. HEK293-GC-B cells, CNP EC30, cGMP TR-FRET; 0% at EC30 CNP, 100% saturating CNP. activation, % at 10 µM. 370,000 tested, 0.11% active;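 active = activation at 10 µM reaching about 35% in either raw or pattern-adjusted values, limit read from the data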
A1 inh: inhibitors of the anti-apoptotic protein A1, read as caspase activation; MEF A1-2A-BIM cells, Caspase-Glo 3/7 luminescence, 3 h; percent of clofoctol response, vehicle zero; caspase activation, % (concentration not given with the values); 330,000 tested, 0.066% active;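 active = over half of replicate activation scores above 10%, or exactly half above 10 with the replicate mean above 10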
Efflux pump inh: antifungal efflux pump inhibition, Nile Red retention | S. cerevisiae Candida pump triplex | inhibition, % at 10 µM | 330,000 tested, 0.44% active;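 active = plate passing quality check with inhibition over a set limit, or well fluorescence over plate mean plus 4 SD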;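 also: Nile Red retained in pooled yeast measured as flow cytometry median fluorescence; 0% = buffer negative control and 100% = Enniatin B positive control; higher means more Nile Red kept so more efflux inhibition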
TAG inh: triacylglycerol accumulation inhibition. H9c2 cells, Nile Red lipid (TAG) fluorescence; cells loaded with 200 µM oleic acid. inhibition, % at 12.5 µM. 230,000 tested, 0.66% active. AID 651582;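 active = pattern-corrected inhibition of lipid staining of at least 50% with the nuclear-stain viability signal not falling by more than 50%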;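 also: 0% = DMSO wells and 100% = triacsin C control wells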
GC-A act: GC-A (human) enzyme activation. P16066. HEK293 GC-A cells, cGMP TR-FRET, EC30 ANP; 0% at EC30 ANP, 100% saturating ANP. activation, % at 10 µM. 370,000 tested, 0.14% active; in the data active = activation above about 40%
HSV augment: HSV replication enhancement. maximum fold increase. HSV replication augmentation in cells, fold increase. 220,000 tested, 0.005% active. AID 1956; in the data active = maximum fold increase above about 1.5; tested in PC3 cells
Yeast cmpd fluor: flagged as fluorescent in efflux inhibitor counter-screen; shares compounds with Efflux pump inh; S. cerevisiae AD/pABC3, compound fluorescence, flow cytometry; fluorescence ratio to DMSO, % at 10 µM; 1,700 tested, 4% active; AID 588517;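 active = fluorescence ratio to DMSO above its plate's cutoff, the plate mean ratio plus 5 SD, cut at about 210% in these data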;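 also: unstained yeast with no Nile Red so the signal is compound autofluorescence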
Mdr1 pump inh: blocks the Candida albicans Mdr1 efflux pump in yeast; shares compounds with Efflux pump inh; S. cerevisiae AD/CaMDR1, Nile Red efflux, flow cytometry; inhibition, % at 10 µM; 1,700 tested, 1% active; AID 588518; in the data active = inhibition above about 26%;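 also: 0% = DMSO vehicle and 100% = reference inhibitor; higher means more Nile Red retained so more efflux inhibition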
Cdr2 pump inh: Candida Cdr2 efflux pump inhibition; shares compounds with Efflux pump inh; 1,700 tested, 4% active; S. cerevisiae AD/CaCDR2, Nile Red retention, flow cytometry; Nile Red retention ratio vs DMSO, % at 10 µM; AID 588520; in the data active = Nile Red retention ratio vs DMSO above about 190%;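 also: higher ratio means more blocking of Cdr2 efflux of the dye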
CaCdr1 efflux inh: blocks the Candida albicans Cdr1 efflux pump in yeast | inhibition, % at 10 µM | S. cerevisiae AD/CaCDR1, Nile Red efflux, flow cytometry | AID 588522 | shares compounds with Efflux pump inh | 1,700 tested, 1% active;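 active = inhibition above the screen-wide mean plus twice its standard deviation, cut at about 32% in these data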
* marks the source's active call; other numbers are inactive results; i = inactive; ? = inconclusive; . = no result given; + = active, no number.

SMILES | GC-B act | A1 inh | Efflux pump inh | TAG inh | GC-A act | HSV augment | Yeast cmpd fluor | Mdr1 pump inh | Cdr2 pump inh | CaCdr1 efflux inh
Cc1ccc(-c2c[n+](Cc3cccc(Cl)c3)c3n2CCC3)cc1 | 5 | 0 | 0 | 4 | 2 | i | 107 | 0 | 107 | 0
CN1C[C@H](C(=O)N[C@]2(C)O[C@@]3(O)[C@@H]4CCCN4C(=O)[C@H](Cc4ccccc4)N3C2=O)CC2c3cccc4[nH]cc(c34)C[C@H]21 (some centres undefined) | 2 | 1 | 0 | 12 | 2 | . | . | . | . | .
COc1ccc(C2c3ccc4ccccc4c3Oc3ncn(CCN4CCOCC4)c(=N)c32)cc1OC (centres undefined) | -8 | 0 | 0 | 23 | -6 | i | . | . | . | .
CC(C)CNC(=O)OCc1cn(Cc2cccc(F)c2F)nn1 | 6 | . | . | . | 2 | . | . | . | . | .
COc1cc2c(cc1OC)CN(C(=S)Nc1ccc(C)cc1C)CC2 | 5 | 0 | 1.1* | 8 | -2 | i | 103 | 0 | 102 | 0
COc1ccc2c(c1)c(/C=C/c1cc[n+](C)cc1)cn2C | -14 | 1 | 16* | . | -21 | . | + | 4 | 136 | 6
C=C(C(=O)c1ccccc1)C(c1ccccc1)C(C)C(=O)c1ccccc1 (centres undefined) | 5 | 1 | 0 | 6 | -6 | i | . | . | . | .
COC(=O)[C@]12C[C@H](CC(=O)NCCc3ccccc3OC)C(=O)N(Cc3ccccc3)C1=C[C@H](COCc1ccccc1)O[C@@H]2C | 1 | . | . | . | -3 | . | . | . | . | .
O=C(OC12CCCN(C1)/C(=C/c1cccnc1)C2)c1ccc(F)cc1 (centres undefined) | -2 | . | . | . | 0 | . | . | . | . | .
CCOC(=O)[C@]12CCCC3=C1N(CCC3)C(=O)[C@@H](CC(=O)NCCCOC)C2 | 5 | . | . | . | 2 | . | . | . | . | .
COc1ccc2ccccc2c1C=Nn1c(-c2cc(-c3ccccc3)n[nH]2)n[nH]c1=S | -20 | . | . | . | -1 | . | . | . | . | .
O=C1OCCN1C(=O)[C@H]1[C@H](c2ccc(Cl)cc2)C(c2cccc(Cl)c2)=NN1c1ccccc1 | . | 1 | . | . | . | i | . | . | . | .
Cc1ccccc1COc1ccc(/C=N/NC(=O)c2nnn(-c3nonc3N)c2CN2CCC(C)CC2)cc1 | 2 | -2 | 0 | . | -2 | . | . | . | . | .
COCCN1C(=O)/C(=C/c2ccc(N3CCCC3)cc2C)SC1=S | -4 | 0 | 2.2* | -202 | -2 | ? | 318* | 1 | 129 | 0
CS(=O)(=O)Nc1ccc(C2=NN(C(=O)c3ccccc3)C(c3cccs3)C2)cc1 (centres undefined) | -24 | 0 | 0 | . | -49 | . | . | . | . | .
O=C(CSc1ccc(-c2ccccc2)nn1)NC1CCCCC1 | -2 | 2 | 5.7* | 13 | 3 | . | 98 | 0 | 95 | 0
CCOC(=O)C1(Cc2ccccc2)CCN(Cc2ccc(C)cc2)CC1 | -1 | . | . | . | 3 | . | . | . | . | .
CC[n+]1ccccc1/C=C/c1ccc(N(C)C)cc1 | -17 | . | . | -39 | -38 | . | . | . | . | .
O=C1/C(=C\c2ccc(-c3ccccc3Cl)o2)SC(=S)N1CC1CCCO1 (centres undefined) | -4 | 0 | 0.5* | 7 | -2 | i | 100 | 0 | 116 | 0
CN(C)CCn1c(=O)n(Cc2ccccc2)c(=O)c2c3c(sc21)CCCCC3 | 3 | 1 | 0 | . | 3 | . | . | . | . | .
Cc1cc(C)c(OCC(=O)Nc2nc(-c3ccccn3)cs2)c(C)c1 | 10 | 0 | 0.6* | 2 | 13 | i | 100 | 0 | 100 | 0
C[C@@H]1C[C@H]2O[C@@H]2/C=C\C=C\C(=O)Cc2cc(O)cc(O)c2C(=O)O1 | 3 | . | . | . | 1 | . | . | . | . | .
